From PubChem BioAssay (NCI)
This is part of a sample that, as a whole, favours compounds with a hit. Of some 83,000 tested, about 20% had one in any assay.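 The endpoint reported here, percent growth, reads 100 for growth as untreated, 0 for no net growth and -100 for all cells dead.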 Unmarked numbers belong to inactive results. Active and inactive are the calls of the source. The calls were made as follows: active = growth percent below 10; inactive = the rest.

Test system: HL-60(TB) leukemia
Experiment: NCI-60 one-dose screen, 48 h (100 = growth as untreated, 0 = no growth, -100 = all killed)
Conditions: 10 µM unless noted

| Compound | growth |
| --- | --- |
| O=C1C=CC(Nc2ccccc2[N+](=O)[O-])C1Nc1ccccc1[N+](=O)[O-] (stereo not given) | 25.1% |
| C#CCOc1cccc(-c2ncc3cc(NC(=O)CCl)ccc3n2)c1 | 14.3% |
| CCCC(=O)OCC1OC(n2cnc3c(=S)nc(N)[nH]c32)C(OC(=O)CCC)C1OC(=O)CCC (stereo not given) | 13.2% |
| CN1CCN(C(=O)OCc2nc3c(N4CCOCC4)nc(-c4ccccc4)nc3n2C)CC1 | -32.5% (active) |
| CSCCC(NC(=O)C(Cl)Cl)C(=O)O (stereo not given) | 98.1% |
| CCCCCCCCc1cc(Cl)c(O)c(Cl)c1 | 101% |
| CC(C)c1ccc(NC(=O)Cc2ccc(Nc3ncnc4cc(-c5cnn(CCN(C)C)c5)ccc34)cc2)cc1 | -66.4% [30 µM] (active) |
| COc1nc2c(c(=O)n1C)CN(Cc1ccccc1)C=N2 | 92.9% |
| COc1ccc(NC(=O)c2sc3nc(C)c(C(=O)/C=C/c4ccccc4)cc3c2N)cc1 | 24.2% |
| Cc1c2cnccc2c(C)c2c1c1cc(C3OCCCO3)ccc1n2C | -4.04% (active) |
| CN1CCN(c2ccc3c(c2)nc(NNC(=O)c2cnccn2)c2cccn23)CC1 | -9.26% (active) |
| Nc1[nH]c(=S)nc2oc(-c3ccccc3)c(-c3ccccc3)c12 | 90.5% |
| C=CCOC(=O)C(=O)OCC=C | 68.7% |
| C=C(C)[C@@H]1CC[C@]2(/C=N/Nc3ccncc3)CC[C@]3(C)[C@H](CC[C@@H]4[C@@]5(C)CCCNC(C)(C)[C@@H]5CC[C@]43C)[C@@H]12 | 58.5% |
| S=C(S)Oc1cccc2cccnc12 | 80.7% |
| CN(C)C(=O)SC1=C(c2c(Cl)cccc2Cl)C(=O)c2ccccc21 | -35.7% (active) |
| COc1ccc(C(=S)N2CCN(c3ccccc3Cl)CC2)cc1OC | 118% |
| CN=C(NC)N/N=C(C)\C=N\NC(=NC)NC | 99% |
| C=CCCCC(=O)CCC(=O)OCC1O[C@@H](O[C@@H]2C(O)[C@@H](OC(C)=O)C(C)O[C@H]2O[C@H](CC=C)CCCCC)C(O)[C@@H](OC(=O)/C(C)=C/C)[C@@H]1OC(=O)/C=C/c1ccccc1 (stereo not given in full) | 8.45% (active) |
| O=C(Nc1ncc(Cc2cc(Cl)ccc2Cl)s1)c1cccs1 | 86.1% |

| Compound | growth |
| --- | --- |
| O=C(O)c1cc(C(F)(F)F)cc(C(F)(F)F)c1 | 88.2% |
| O=CN1N=C(c2cccc(Nc3ccncc3)c2)CC1c1ccc2c(c1)OCO2 (stereo not given) | 85.5% |
| CSc1ccc(N=C=C(c2ccccc2)c2ccccc2)cc1 | 79.8% |
| CCOC(=O)c1c(C)nc2c(c1N)/C(=C/c1cccs1)C(=O)N2Cc1ccccc1 | 60.4% |
| O=c1ccc(=O)n(-c2nc(-c3ccc([N+](=O)[O-])cc3)cs2)[nH]1 | 89% |
| O=c1c2ccccc2sc2c(N3CCCC3)nc3ccccc3c12 | 99.1% |
| Clc1ccc(COc2ccc(Nc3ncnc4onc(-c5ccccc5)c34)cc2)cc1 | 98.8% |
| O=C1/C(=C(/c2ccccc2)N2CCOCC2)Cc2ccccc21 | 27.5% |
| COc1ccc(-c2cc(/C=C3\C(=O)Nc4cc(Cl)ccc43)[nH]n2)cc1 | -11.7% (active) |
| COc1ccc(C2[C@@H](c3ccccc3)C(=O)N2c2cc(OC)c(OC)c(OC)c2)cc1F (stereo not given in full) | -50.3% (active) |
| CCCCNCCCCCNc1cc(OC)cc2cccnc12 | 67.5% |
| O=Nc1ccc2ccccc2c1O | 74.3% |
| CN(C)c1ccc(/C=C/C(=O)c2ccccc2)cc1 | 66.7% |
| CC(C)c1ccc(C(=O)Nc2sc3c(CN(C)C)c(O)ccc3c2C(N)=O)cc1 | 24.2% |
| CC(C)CCSC1=CC(=O)c2ccccc2C1=O | 13.3% |
| COc1ccc(N/N=C/c2cn(-c3ccc(C(=O)O)cc3)nc2-c2cc3ccccc3oc2=O)cc1 | 8.19% (active) |
| Cc1ccc(-c2ccc(/C=C(\C#N)c3nc(-c4ccco4)cs3)o2)cc1 | 101% |
| COc1ccccc1NC(=O)c1cc2cc(Br)ccc2cc1O | -33.7% (active) |
| CN1CCN(CCCNc2nccc(-c3c(-c4ccc(F)c(O)c4)nc4sccn34)n2)S1(=O)=O | 78.3% |
| c1cc[n+](Cc2ccnc3ccccc23)cc1 | 84.7% |
